Screens (PubChem BioAssay)
Sampled rows, rich in hits. Any-hit rate of the full collection: about 3.1%.
Anthrax LF prot: Bacillus anthracis LF protease inhibitors, primary screen, biochemical, multiplex microsphere, MLPCN library; AID 588501, 2011; inhibition, % at 10 µM; multiplex microsphere protease cleavage assay; hit rate 0.12% among 360,000; Lethal factor (Bacillus anthracis), P15917; note: plate controls were buffer without enzyme for full effect and enzyme alone for no effect
Target sequence (P15917 whole entry, looked up): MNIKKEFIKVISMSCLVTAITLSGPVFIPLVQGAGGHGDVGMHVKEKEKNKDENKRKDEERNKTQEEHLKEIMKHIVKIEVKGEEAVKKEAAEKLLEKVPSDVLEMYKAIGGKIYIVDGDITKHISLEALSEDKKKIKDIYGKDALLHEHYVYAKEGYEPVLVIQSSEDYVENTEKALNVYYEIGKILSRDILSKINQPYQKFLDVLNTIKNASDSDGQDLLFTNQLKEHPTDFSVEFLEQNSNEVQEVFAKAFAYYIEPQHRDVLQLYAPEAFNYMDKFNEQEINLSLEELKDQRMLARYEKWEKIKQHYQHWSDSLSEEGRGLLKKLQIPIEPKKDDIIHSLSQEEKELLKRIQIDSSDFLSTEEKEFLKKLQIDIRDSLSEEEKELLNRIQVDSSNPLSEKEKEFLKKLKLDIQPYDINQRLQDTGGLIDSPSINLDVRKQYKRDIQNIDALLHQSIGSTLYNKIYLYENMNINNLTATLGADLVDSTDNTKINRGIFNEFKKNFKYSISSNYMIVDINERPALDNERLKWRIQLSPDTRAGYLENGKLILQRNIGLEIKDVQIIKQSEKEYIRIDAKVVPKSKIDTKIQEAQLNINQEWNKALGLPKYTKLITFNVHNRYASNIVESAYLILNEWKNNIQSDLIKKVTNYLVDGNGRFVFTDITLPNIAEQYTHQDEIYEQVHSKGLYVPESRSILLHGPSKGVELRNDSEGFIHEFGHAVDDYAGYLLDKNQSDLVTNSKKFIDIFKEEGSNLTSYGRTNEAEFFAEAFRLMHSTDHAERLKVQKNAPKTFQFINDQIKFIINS
SSB-PriA inh: inhibitors of Klebsiella pneumoniae PriA binding to SSB C-terminal tail, primary screen, biochemical, AlphaScreen; PriA–SSB C-terminal tail interaction (Klebsiella pneumoniae); AlphaScreen SSBct-PriA binding, biotinylated peptide; inhibition, % at 33 µM; hit rate 0.6% among 430,000; AID 1272365, 2023; in the data active = inhibition mostly above about 37%, no sharp cut-off; inactive = mostly below about 20%;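 note: plate controls were negative control peptide for no effect and reference peptide for full effect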
BoNT F protease: BoNT/F light chain protease inhibitors, primary screen, biochemical, flow cytometry, MLPCN library; hit rate 0.22% among 360,000; Botulinum neurotoxin type F light chain protease (Clostridium botulinum); Multiplex microsphere protease cleavage assay; inhibition, % at 10 µM; in the data active = inhibition above about 35%, passing the limit was not always enough; inconclusive = no clear call, values can overlap the other calls; note: plate controls were buffer without enzyme for full effect and enzyme alone for no effect
Autofluor counter: flagged as autofluorescent in microsphere protease counterscreen. AID 624483. compound autofluorescence counterscreen, microsphere flow cytometry; hits give high values. fluorescence intensity (test concentration not listed). hit rate 3.1% among 360,000; in the data active = fluorescence intensity above about 16000; inconclusive = no clear call, values can overlap the other calls
BoNT A protease: BoNT/A light chain protease inhibitors, primary screen, biochemical, flow cytometry, MLPCN library; AID 588499, 2011; Botulinum neurotoxin type A light chain protease (Clostridium botulinum A str. ATCC 3502); hit rate 0.17% among 360,000; multiplex microsphere protease substrate cleavage; inhibition, % at 10 µM; note: plate controls were buffer without enzyme for full effect and enzyme alone for no effect
Numbers without * were called inactive; ? = inconclusive; / = not tested or not shown. Cut-off read from the data, not from the text of the source, unless noted: active = inhibition above about 30%; inconclusive = no clear call, values can overlap the other calls; inactive = below that.

SMILES	Anthrax LF prot	SSB-PriA inh	BoNT F protease	Autofluor counter	BoNT A protease
CC(C(=O)Nc1cccnc1)N1C(=O)c2ccccc2C1=O (stereo unspecified)	1	-19	12	9496	1
CCC1C(c2ccccc2)N(C)C(c2ccccc2)CC1(O)c1ccccc1 (stereo unspecified)	-2	7	2	3058	-1
O=C(Nc1cccn(Cc2c(Cl)cccc2Cl)c1=O)c1ccc(Cl)cc1Cl	-8	-2	-6	6515	0
CCOC(=O)c1nnn(-c2ccc(Cl)cc2)c1N	/	5	/	/	/
CSc1ccc(C(=S)N2CCN(Cc3ccccc3)CC2)cc1	-17	1	13	19865*	7
COc1ccc(CN(C(=O)Cc2c[nH]c3ccccc23)C(C(=O)NC2CCCCC2)c2ccc(C)o2)cc1 (stereo unspecified)	-6	13	-9	27158*	-6
CN(C)c1cccc(C(=O)N2CCC(S(=O)(=O)c3ccc(F)cc3)CC2)c1	/	-1	/	/	/
CC(C)CC(=O)N(Cc1ccc(F)cc1)C1CCS(=O)(=O)C1 (stereo unspecified)	0	-9	-5	2313	-1
CCC(CC)C(=O)NCCOc1ccc2nnc(-c3ccc(F)cc3)n2n1	/	-2	/	/	/
CN(CCO)c1ccc(C=NNc2ccc([N+](=O)[O-])cc2S(=O)(=O)Nc2ccccc2C(=O)O)cc1	-3	40*	-5	3468	0
COc1cc(C=NNc2ccc(S(=O)(=O)Nc3ccccc3C(=O)O)cc2[N+](=O)[O-])ccc1O	1	49*	-4	3990	0
CN1CCN(c2cc(NC(=O)c3ccc4nsnc4c3)ncn2)CC1	/	0	/	/	/
COc1cccc(S(=O)(=O)Nc2ccc(C(=O)N3CCN(C(=O)c4ccco4)CC3)cc2)c1	-9	19	5	18332*	5
CC(C)Sc1ccc(CC(=O)Nc2ccc3c(c2)C(=O)NCC3)cc1	/	-12	/	/	/
Cn1nc(N2CCC[C@H](C(=O)Nc3ccc(F)c(C(F)(F)F)c3)C2)ccc1=O	/	-26	/	/	/
COc1ccccc1N1CCN(CCNC(=O)c2ccc(OC)c(OC)c2OC)CC1	/	6	/	/	/
O=C(CSc1nc2scc(-c3ccccc3Cl)c2c(=O)n1-c1ccccc1)N1CCOCC1	/	-2	/	/	/
Cc1cc(C)cc(NS(=O)(=O)c2ccc3oc(=O)ccc3c2)c1	0	6	-1	23250*	0
COc1ccc(C2C(=O)N(C3CCCCC3)CC(=O)N2CCc2ccccc2)cc1OC (stereo unspecified)	-1	-17	-5	21105*	-3
Nc1nc(-c2ccccc2)c(C(=O)c2ccccc2)s1	/	1	/	/	/
CCC1Oc2ccc(C)cc2N(CC(=O)NCCC2=CCCCC2)C1=O (stereo unspecified)	1	-8	7	18757*	?
COc1ccc(-c2cc3nc4n(c(=O)c3s2)CCC4)cc1	0	-7	1	23433*	?
CCc1noc(-c2ccc(SCC(=O)NCc3ccc(F)cc3F)nc2)n1	/	-5	/	/	/
COc1ccc(-c2cn3ccccc3n2)cc1OC	-1	6	9	20804*	6
CCCCCc1nnc(NC(=O)C2CCCO2)s1 (stereo unspecified)	2	0	-4	20636*	-3
SMILES	Anthrax LF prot	SSB-PriA inh	BoNT F protease	Autofluor counter	BoNT A protease
c1cnn(CC2CCNCC2)c1	/	-7	/	/	/
Cc1cc2cc(CNC(=O)CCCc3ccccc3)ccc2n1C	/	10	/	/	/
COc1cc2c(cc1OC)-c1c(OC)c(OC)cc3c1[C@H](C2)N(C)CC3	-16	73*	-31	3037	1
O=c1cc(CO)occ1OCc1cccc(F)c1	-1	-7	0	19821*	?
Cc1ccc(NC(=O)c2ccc(S(=O)(=O)N3CCC(C)CC3)cc2)cc1	0	-7	-4	20894*	-3
COC(=O)C1=CN(C(C)C)C=C(C(=O)OC)C1c1cc(Br)c(OC)c(OC)c1	0	-90	-5	23675*	-4
COc1cc(C(=O)CSc2nnc(-c3ccc(O)cc3)n2CC2CCCO2)ccc1NC(C)=O (stereo unspecified)	0	-10	-10	12819	-1
COc1ccc(CCC(=O)NCCn2ccnc2C2CC2)cc1	/	7	/	/	/
Cc1ccc(C(=O)CSc2nsc(C)c2C#N)cc1	0	-36	6	2994	1
CC(C)CNC(=S)NNC(=O)c1ccc(OC(F)F)cc1	0	0	0	23366*	0
COCCn1c(N)c(C(=O)NCc2cccs2)c2nc3ccccc3nc21	13	-58	0	20185*	9
CCOC(=O)c1ccc(NC(=S)NCCCN2CCN(C3CCCCC3)CC2)cc1	-3	-3	-5	5402	-1
CCCCn1c(O)c(C=NN2CCOCC2)c(=O)[nH]c1=S	/	-2	/	/	/
Cn1nc(N2CCCC(C(=O)NCc3nc4ccccc4[nH]3)C2)ccc1=O (stereo unspecified)	/	-23	/	/	/
O=C(NC1CCN(Cc2nnnn2CCc2ccccc2)CC1)c1ccccc1F	-2	-4	5	22189*	3
COc1ccc2c(c1)CCc1c(C(=O)NCCN3CCOCC3)noc1-2	-2	-9	-7	10269	0
O=C(Cc1ccccc1)NN=Cc1cc(Br)cc(Br)c1O	/	-2	/	/	/
Cc1ccc(N2CCn3c2nnc(C(=O)NCCC2=CCCCC2)c3=O)cc1	/	-9	/	/	/
COc1ccc(C2=Nn3c(nnc3C3CCCCC3)SC2)cc1OC	-2	-2	-6	24718*	-3
O=C(CSc1nnc(-c2c[nH]c3ccccc23)n1-c1ccc(F)cc1)NC[C@H]1CCCO1	/	-8	/	/	/
Cc1cccc(C)c1NC(=O)CSc1nnc(CCCCCNC(=O)OC(C)(C)C)o1	-10	-16	-6	16539*	-2
CCOCCCN1C(=O)CN(C2CCCCC2)C(=O)C1c1ccc(OC)c(OC)c1 (stereo unspecified)	3	1	5	10813	0
CCOC(=O)NC1(NC(C)C)Oc2ccccc2O1	-6	-11	-45	5640	-3
COc1cc(N)c2ncccc2c1	/	47*	/	/	/
COc1ccc(N/C=C(\C#N)c2nc3ccccc3n2C)c(OC)c1	-1	14	-9	18044*	-3
SMILES	Anthrax LF prot	SSB-PriA inh	BoNT F protease	Autofluor counter	BoNT A protease
Cc1cccc(OP(=O)(Nc2cccnc2)Oc2cccc(C)c2)c1	-1	-3	-10	3546	0
S=c1[nH]nc(C2CCCCC2)n1/N=C/C=C/c1ccccc1	0	/	-3	22815*	?
N#CC(c1ccccc1)c1ccc2c(C(F)(F)F)cc(C(F)(F)F)nc2n1 (stereo unspecified)	-3	77*	-1	3549	0
O=C(NN=Cc1c(F)cccc1Cl)C1CC1	/	-10	/	/	/
Cc1c(NC(=O)c2cccc(NC(=O)Cc3c(F)cccc3Cl)c2)c(=O)n(-c2ccccc2)n1C	-3	-5	-2	2960	0
Cc1ccc(S(=O)(=O)Oc2ccc(C=NNC(=O)c3nn(C)cc3Cl)cc2)cc1	/	-8	/	/	/
O=C(CCCn1nc(-c2ccco2)ccc1=O)Nc1ccc(OC(F)(F)F)cc1	/	5	/	/	/
